Assay [1] can be described thus: inhibitors of TNFa-induced NFkB p65 translocation, primary screen, imaging, HUVEC, MLSMR starter and 10KST1 sets (AID 438;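 active = inhibition above 20% together with a positive visual image hit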;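 also: compound added about 3h40 before a 20 min TNFalpha stimulation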;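 as to inhibition: signal is the nuclear over cytoplasmic p65 intensity ratio per well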). As to conditions: HUVEC TNFa-induced p65 nuclear translocation; cell count: measured here: nuclei count (cytotoxicity indicator), at 2.08 µM; inhibition: at 2 µM, stronger effect = higher value, 0% TNFa-plus-vehicle, 100% no-TNFa wells.
A short description of assay [2]: inhibitors of mutant huntingtin aggregation, primary screen, imaging, exon1htt(103Q)mCFP cells, high-content imaging (AID 483;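 active = visual image review flags a hit and inhibition of aggregation exceeds 20%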;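 also: compound exposure lasted 3 days before fixation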;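 as to nuclei count: percent of the per-plate median nuclei count of sample wells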). To be noted: exon1htt(103Q)mCFP cell line, aggregate imaging, at 2 µM; inhibition of aggregation: stronger effect = higher value; nuclei count: measured here: cell count, toxicity.
Assay [3] in a line: inhibitors of E-selectin induction by TNFa, primary screen, imaging, HUVEC, immunofluorescence, MLSMR starter and 10KST1 sets (AID 487;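 active = visually confirmed hit in the image check and inhibition above 20%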;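 as to inhibition: signal is fraction of cell area covered by stained E-selectin grains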;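 as to nuclei count: 100% = median nuclei count of all wells on the same plate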). To be noted: HUVEC TNFalpha-induced E-selectin immunofluorescence imaging, at 2 µM; inhibition: stronger effect = higher value; nuclei count: measured here: cell number, toxicity.
Assay [4] concerns the target Voltage-gated potassium channel subunit beta-2 (Rattus norvegicus) (UniProt P62483). Put plainly: KvBeta enzyme negative modulators, primary screen, biochemical, NADPH fluorescence (AID 622;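 active = fluorescence slope higher than the sample average by over 3 SD, cut at about -0.22 in these data, passing the limit was not always enough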;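 also: slope of raw intensity against log time taken from 70 to 1610 s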). As to conditions: recombinant KvBeta, 4-cyanobenzaldehyde reduction, at 10 µM, stronger effect = higher value.
Assay [5] has the same target. Put plainly: KvBeta positive modulators, primary screen, biochemical, NADPH fluorescence (AID 623;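 active = NADPH fluorescence slope more negative than the mean of all samples by about 3 SD, 99.7% confidence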;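 also: fluorescence intensity change per second fitted from 20 to 320 s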). To be noted: Recombinant KvBeta, NADPH fluorescence decrease slope, 10 min; at 10 µM; stronger effect = lower value.
Assay [6] concerns the target Alpha-2C adrenergic receptor (Homo sapiens) (UniProt P18825). The assay can be described thus: modulators of alpha2C/GIRK thallium flux, primary screen, cell-based, HEK293 alpha2C/GIRK1/2 (AID 624;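 active = fluorescence slope after compound addition differing from the mean of all screened samples at 99.7% confidence, in either direction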;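 also: slope of fluorescence ratio to pre-addition baseline per second over 15 to 24 s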). As to conditions: thallium flux BTC fluorescence, at 10 µM, actives lie on both sides.
A short description of assay [7]: inhibitors of Sendai virus-induced IRF3 signaling, primary screen, TLR/RLR signaling modifier project, cell-based, Sendai virus stimulus, luciferase, 10K MLSCN set (AID 602276;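 active = inhibition at or above 50% at 10 µM; inactive = inhibition below 50%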;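 also: firefly luciferase from ISG56 promoter only with Renilla not read in this screen; 0% = Sendai virus plus DMSO and 100% = medium plus DMSO without virus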). As to conditions: HEK293 RL24 IRF3 luciferase reporter, at 10 µM, stronger effect = higher value. Background: In a reporter assay the amount or activity of a reporter protein is the signal.
The nature of assay [8]: inhibitors of poly I:C-induced TLR3 signaling, primary screen, cell-based, poly I:C stimulus, luciferase, 10K MLSCN set (AID 602277). To be noted: HEK293-TLR3 RL24 IRF3 luciferase reporter, at 10 µM, stronger effect = higher value.

This is an account of results in PubChem BioAssay.

The structures appear in SMILES notation. The source made the active and inactive calls.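 The calls were made as follows, unless noted: active = inhibition of the reporter signal at or above 50%; inactive = inhibition below 50%.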

Chain of Alpha-2C adrenergic receptor (Homo sapiens) (P18825 whole entry, looked up): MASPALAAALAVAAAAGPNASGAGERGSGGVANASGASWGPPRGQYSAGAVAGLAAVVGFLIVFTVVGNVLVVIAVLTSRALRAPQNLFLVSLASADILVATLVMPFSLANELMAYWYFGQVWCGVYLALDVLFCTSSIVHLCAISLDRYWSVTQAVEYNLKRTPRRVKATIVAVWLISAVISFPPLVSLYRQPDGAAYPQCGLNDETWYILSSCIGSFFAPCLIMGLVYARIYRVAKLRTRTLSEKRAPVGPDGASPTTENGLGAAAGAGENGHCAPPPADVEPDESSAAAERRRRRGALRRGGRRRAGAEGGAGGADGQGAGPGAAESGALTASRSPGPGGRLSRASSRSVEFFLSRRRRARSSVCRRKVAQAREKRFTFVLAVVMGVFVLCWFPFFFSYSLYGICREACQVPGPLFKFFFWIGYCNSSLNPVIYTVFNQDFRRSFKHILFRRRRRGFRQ
Chain of Voltage-gated potassium channel subunit beta-2 (Rattus norvegicus) (P62483 whole entry, looked up): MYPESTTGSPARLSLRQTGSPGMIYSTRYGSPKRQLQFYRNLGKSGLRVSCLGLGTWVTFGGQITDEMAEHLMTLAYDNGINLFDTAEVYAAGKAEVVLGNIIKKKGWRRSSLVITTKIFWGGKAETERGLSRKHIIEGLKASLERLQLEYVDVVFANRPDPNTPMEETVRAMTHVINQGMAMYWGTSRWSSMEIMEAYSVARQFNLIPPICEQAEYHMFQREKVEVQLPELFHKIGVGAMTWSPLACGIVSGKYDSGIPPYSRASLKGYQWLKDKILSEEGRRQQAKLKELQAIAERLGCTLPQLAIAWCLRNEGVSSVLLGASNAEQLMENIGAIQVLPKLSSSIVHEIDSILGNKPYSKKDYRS

Broadly, the inhibition is the drop in the measured response relative to a control, in per cent. Turning to `Cn1cccc1Cc1nnc(SCC(=O)Nc2ccccc2F)n1CCc1ccccc1`, the cell count in assay [1] amounted to 614. Moreover, the inhibition in assay [1] was -7.4% (inactive); in assay [3], -52.6% (inactive); in assay [7], 3.46% (inactive); in assay [8] it was 10.1% (inactive). The inhibition of aggregation in assay [2] was 7.5% (inactive). Also, the results for the nuclei count in assay [2] and in assay [3] were 92.6% and 103%, respectively. In addition, in assay [4], the fluorescence slope is -0.619 (inactive). The NADPH fluorescence slope in assay [5] was 1.5e-05 (inactive). In addition, in assay [6], the slope is 0.00629 (inactive).

`CCOc1ccc2nc(N3CCC(C(=O)N4CCN(C5CCCCC5)CC4)CC3)sc2c1`: in assay [1], the cell count was 594. The inhibition in assay [1] is -0.8% (inactive); in assay [3], -54% (inactive); in assay [7] it was -54.1% (inactive); in assay [8], -73.6% (inactive). Besides, the inhibition of aggregation in assay [2] was -15.4% (inactive). In addition, the nuclei count in assay [2] amounted to 103%; in assay [3], 107%. The fluorescence slope in assay [4] is -0.553 (inactive). The NADPH fluorescence slope in assay [5] was 6.2e-06 (inactive). Besides, in assay [6], the slope is 0.00601 (inactive).

`CN(CC(=O)N1CCCCC1)S(=O)(=O)c1cccc2cccnc12`: the cell count in assay [1] amounted to 792. Also, the inhibition in assay [1] was 4.3% (inactive); in assay [3], -53.1% (inactive); in assay [7], 3.62% (inactive); in assay [8], 25.4% (inactive). Besides, the inhibition of aggregation in assay [2] was 9.7% (inactive). Moreover, the nuclei count came out at 112% in assay [2] and 124% in assay [3]. Also, the fluorescence slope in assay [4] is -0.531 (inactive). In addition, the NADPH fluorescence slope in assay [5] is -1e-05 (inactive). Moreover, in assay [6], the slope is 0.00551 (inactive).

For the compound `COc1ccc(-c2nnc(SCC(=O)N3CCCCC3)o2)cc1OC`, the cell count in assay [1] came out at 670. In addition, the inhibition in assay [1] is -1.6% (inactive); in assay [3] it was -85.6% (inactive); in assay [7] it was 3.05% (inactive); in assay [8], 15.9% (inactive). Moreover, the inhibition of aggregation in assay [2] is 5.7% (inactive). Further, the figures for the nuclei count in assay [2] and in assay [3] were 120% and 123%, respectively. Further, in assay [4], the fluorescence slope was -0.543 (inactive). For the same compound, the NADPH fluorescence slope in assay [5] was -9.6e-06 (inactive). For the same compound, the slope in assay [6] is 0.00656 (inactive).

In the case of `Cc1ccccc1Cn1ccc(NC(=O)c2cnn3c(C(F)(F)F)cc(-c4ccco4)nc23)n1`, in assay [1], the cell count amounted to 568. Further, the inhibition in assay [1] is -3.8% (inactive); in assay [3], -7.4% (inactive); in assay [7] it was 19.2% (inactive); in assay [8], 32% (inactive). For the same compound, the inhibition of aggregation in assay [2] is 10.6% (inactive). Further, the nuclei count turned out to be 96.8% in assay [2] and 99.2% in assay [3]. In addition, the fluorescence slope in assay [4] was -0.613 (inactive). The NADPH fluorescence slope in assay [5] is -5.8e-05 (inactive). Besides, the slope in assay [6] is 0.00253 (inactive).

With `CCc1nnc(NC(=O)CSc2nnc(-c3ccoc3C)n2CC(C)C)s1`, in assay [1], the cell count came to 714. The inhibition was 3.2% (inactive) in assay [1], 15.4% (inactive) in assay [3], 16.7% (inactive) in assay [7] and 15.3% (inactive) in assay [8]. For the same compound, the inhibition of aggregation in assay [2] is -3.8% (inactive). In addition, the nuclei count came out at 110% in assay [2] and 91% in assay [3]. Also, in assay [4], the fluorescence slope was -0.367 (inactive). Further, in assay [5], the NADPH fluorescence slope is 4.9e-06 (inactive). Also, the slope in assay [6] is 0.0051 (inactive).

For `COC(=O)CN1C(=O)C(O)(CC(=O)c2ccc(C)cc2)c2cc(Br)ccc21` (centres undefined), the cell count in assay [1] was determined as 612. Also, the inhibition was 2.9% (inactive) in assay [1], -49.2% (inactive) in assay [3], 4.14% (inactive) in assay [7] and -1.15% (inactive) in assay [8]. Further, the inhibition of aggregation in assay [2] was -6% (inactive). The nuclei count in assay [2] was found to be 94.5%; in assay [3] it was 113%. The fluorescence slope in assay [4] is -0.436 (inactive). Further, the NADPH fluorescence slope in assay [5] is -4.5e-05 (inactive). Moreover, the slope in assay [6] was 0.00497 (inactive).

Take `COc1ccc(C)cc1NC(=O)c1nc2nc(C)cc(C)n2n1`: the cell count in assay [1] stood at 471. Besides, the inhibition is 3.8% (inactive) in assay [1], -23.4% (inactive) in assay [3], 18.5% (inactive) in assay [7] and 9.03% (inactive) in assay [8]. Besides, the inhibition of aggregation in assay [2] was 5.2% (inactive). In addition, the values for the nuclei count in assay [2] and in assay [3] were 98.1% and 124%, respectively. In assay [4], the fluorescence slope was -0.297 (inactive). In addition, the NADPH fluorescence slope in assay [5] was 1.4e-06 (inactive). Besides, the slope in assay [6] is 0.00674 (inactive).

For the compound `Oc1ccc(Nc2nc(-c3ccc(O)cc3)cs2)cc1`, the cell count in assay [1] was 277. Also, the inhibition is 15.1% (inactive) in assay [1], -20.5% (inactive) in assay [3], -43% (inactive) in assay [7] and -59.8% (inactive) in assay [8]. In addition, the inhibition of aggregation in assay [2] was 18.9% (inactive). Moreover, the nuclei count turned out to be 71.8% in assay [2] and 124% in assay [3]. Moreover, the fluorescence slope in assay [4] is -0.429 (inactive). Further, in assay [5], the NADPH fluorescence slope was -4.3e-05 (inactive). The slope in assay [6] was 0.00332 (inactive).

`Cc1cc(NC(=O)C23CCC(C)(C(=O)O2)C3(C)C)no1` (centres undefined): the cell count in assay [1] came out at 406. Besides, the inhibition was 4% (inactive) in assay [1], -22.3% (inactive) in assay [3], 4.18% (inactive) in assay [7] and 10.3% (inactive) in assay [8]. In assay [2], the inhibition of aggregation is 14.4% (inactive). For the same compound, the nuclei count in assay [2] is 80.2%; in assay [3] it was 111%. For the same compound, the fluorescence slope in assay [4] was -0.612 (inactive). For the same compound, the NADPH fluorescence slope in assay [5] was -1.5e-06 (inactive). In assay [6], the slope was 0.00569 (inactive).

In the case of `CCOc1ccc(N(C(C)C(=O)NC2CCCCCC2)S(C)(=O)=O)cc1` (centres undefined), the cell count in assay [1] is 355. The inhibition in assay [1] is 2.7% (inactive); in assay [3], -40.2% (inactive); in assay [7], 3.76% (inactive); in assay [8], 19.7% (inactive). Moreover, the inhibition of aggregation in assay [2] was -10.8% (inactive). Besides, the nuclei count in assay [2] turned out to be 109%; in assay [3], 107%. Besides, the fluorescence slope in assay [4] was -0.342 (inactive). In assay [5], the NADPH fluorescence slope was -4e-05 (inactive). Also, the slope in assay [6] was 0.00764 (inactive).

As to `CCOCCCNC(=O)c1cc2sc(Cl)cc2n1CC`, the cell count in assay [1] stood at 449. Also, the inhibition in assay [1] was 17.9% (inactive); in assay [3], -80.9% (inactive); in assay [7], 34.7% (inactive); in assay [8], 19.5% (inactive). In addition, the inhibition of aggregation in assay [2] is -1.1% (inactive). In addition, the nuclei count in assay [2] was 89.7%; in assay [3], 100%. Moreover, the fluorescence slope in assay [4] is -0.531 (inactive). Moreover, in assay [5], the NADPH fluorescence slope was -9.5e-05 (inactive). For the same compound, the slope in assay [6] was 0.00603 (inactive).

Take `CC1=C(C(=O)OC(C)C)C(C2CC=CCC2)NC(=O)N1` (centres undefined): the cell count in assay [1] was 306. In addition, the inhibition was 2% (inactive) in assay [1], 35.9% (inactive) in assay [3], 0.205% (inactive) in assay [7] and 9.1% (inactive) in assay [8]. Further, the inhibition of aggregation in assay [2] is 17.1% (inactive). For the same compound, the nuclei count is 93% in assay [2] and 98.9% in assay [3]. Further, the fluorescence slope in assay [4] is -0.322 (inactive). Also, the NADPH fluorescence slope in assay [5] is 1.4e-05 (inactive). For the same compound, in assay [6], the slope is 0.0059 (inactive).

For `O=C1NC(c2ccccc2)(C(F)(F)F)SC2=CCCCCN12` (centres undefined), the cell count in assay [1] was determined as 415. The inhibition in assay [1] is 12.1% (inactive); in assay [3], -14% (inactive); in assay [7], -3.83% (inactive); in assay [8] it was 7.38% (inactive). In addition, in assay [2], the inhibition of aggregation is 2% (inactive). Besides, the results for the nuclei count in assay [2] and in assay [3] were 98.6% and 111%, respectively. Also, the fluorescence slope in assay [4] was -0.545 (inactive). The NADPH fluorescence slope in assay [5] was 5e-05 (inactive). In addition, the slope in assay [6] is 0.00583 (inactive).
